Unmarked numbers belong to inactive results.
Key:
[1] = system: Falciformispora senegalensis CBS197.79; assay: growth relative to untreated control; higher = less inhibition, active = 20 or less
In short: (§1)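 Viability readout used either MTS (2 h, 490 nm) or resazurin (600 nm). Before this, hyphal fragments of M. mycetomatis MM55 or F. senegalensis CBS197.79 in colourless RPMI 1640 with L-glutamine and MOPS (68–72% transmission at 660 nm) had been exposed in 96-well plates to compound at 100 or 25 µM for 7 days at 37 °C. Growth denotes metabolic activity relative to the untreated growth control, with a medium-plus-dye blank subtracted from both.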

[2] = system: Madurella mycetomatis MM55; assay: as above
In short: as §1

| Compound | growth ([1]; 25 µM) [%] | growth ([1]; 100 µM) | growth ([2]; 25 µM) | growth ([2]; 100 µM) |
| --- | --- | --- | --- | --- |
| c1cc(N2CCC(CN3CCOCC3)CC2)c2sccc2n1 | 79 | 32.1% | 90.4% | 31.4% |
| CC(C)(C)Nc1ncc2nc(Nc3cc(Cl)cc(C(F)(F)F)c3)n([C@H]3C[C@H](N)C3)c2n1 | 50.9 | 11.3% (active) | 7.82% (active) | 5.73% (active) |
| Cc1cc2c(cc1Cl)N(C(=O)Nc1cc(F)cc(-c3cncnc3)c1)CC2 | 87 | 101% | 106% | 49.7% |
| CCOCCCNc1nc2cc(OC)c(OC)cc2c2nc(-c3ccccc3)nn12 | 93.1 | 89.3% | 95.5% | 120% |
| C[C@@H](c1nc(-c2ccc(C#N)cc2)cs1)[C@](O)(Cn1cncn1)c1ccc(F)cc1F | 49.9 | 52.3% | 3.04% (active) | 5.78% (active) |
| CN(C)CCn1cnc2sc3c(c2c1=O)CCC(NCc1cccc(Cl)c1)C3 (stereo unspecified) | 94.3 | 21% | 36.1% | 5.28% (active) |
| Cn1cnc2c(F)c(Nc3ccc(Br)cc3Cl)c(C(=O)NOCCO)cc21 | 96.9 | 103% | 110% | 86.3% |
| CC(C)(C)c1nc(-c2cccc(NS(=O)(=O)c3c(F)cccc3F)c2F)c(-c2ccnc(N)n2)s1 | 101 | 104% | 103% | 82.4% |
| CCOC(=O)NCCOc1cnn(Cc2ccccc2)c(=O)c1 | 91.1 | 101% | 100% | 97.3% |
| CO[C@@H](C(=O)N1Cc2[nH]nc(NC(=O)c3ccc(N4CCN(C)CC4)cc3)c2C1)c1ccccc1 | 103 | 102% | 94% | 77.7% |
| CO[C@H]1C[C@H](O[C@H]2[C@H](C)O[C@@H](O[C@@H]3/C(C)=C/C[C@@H]4C[C@@H](C[C@]5(C=C[C@H](C)[C@@H](C6CCCCC6)O5)O4)OC(=O)[C@@H]4C=C(C)[C@@H](O)[C@H]5OC/C(=C\C=C\[C@@H]3C)[C@]54O)C[C@@H]2OC)O[C@@H](C)[C@@H]1O | 93.1 | 88.5% | 101% | 125% |
| COC(=O)[C@@]1(c2ccc(C)cc2)C[C@H]1CN1CCC(O)(c2ccccc2)CC1 | 95.2 | 97.4% | 77.2% | 72.2% |
| Cc1cc(C)c2cc(C(=O)N[C@@H](C)c3ccccc3)[nH]c2c1 | 86.1 | 87.5% | 7.91% (active) | 69.4% |
| CN(C)C(=N)N=C(N)N | 104 | 105% | 87% | 87.2% |
| O=C(NC1CCNCC1)c1ccc(Nc2nccc(-c3ccc(Cl)cc3)n2)cc1 | 98 | 10% (active) | 37.4% | 6.07% (active) |
| CC(=O)Oc1ccccc1C(=O)Nc1ncc([N+](=O)[O-])s1 | 97.4 | 104% | 87.7% | 95.6% |
| COc1cc(OC)c2c(O)nc(-c3cc(C)c(OCCO)c(C)c3)nc2c1 | 103 | 97.6% | 103% | 72.7% |
| Cc1ccc(NC(=O)c2ccc(CN3CCN(C)CC3)cc2)cc1Nc1nccc(-c2cccnc2)n1 | 95.1 | 103% | 86% | 70.7% |
| COc1ccc(C(=O)N2CCC3(CC2)C(=O)N(CC(=O)NCC2CCCCC2)CN3c2ccccc2)c(OC)c1 | 91.9 | 85.8% | 67.1% | 50.8% |

Reference: the supplement of paper PMC11172423
